The values below come from PubChem BioAssay AID795 (NMMLSC, 2007).

Structures are written as SMILES. About 130 (0.54%) of roughly 24,000 compounds were called active.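 The calls were made as follows: active = side scatter shift above 30%; inactive = the rest.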 For the sample, actives were picked, then their nearest neighbours and some compounds at random. Square brackets hold non-standard residues; d marks the D form. Peptide text beside a SMILES is read from it. ξ: configuration not given here. ξV = CC(C)C(N)C(=O)O

The experiment can be described thus: activators of LNCaP prostate cell differentiation, primary screen, flow cytometry side scatter (AID 795).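 Also: androgen-responsive LNCaP prostate cancer cells in charcoal-stripped serum medium; percent of cells past a gate set so DMSO wells show 10% shift; higher shift means more granular cells and more differentiation.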 Conditions: 4 d, at 10 µM, stronger effect = higher value.
`O=C(COC(=O)C12CC3CC(CC(C3)C1)C2)NCc1ccco1`: the side scatter shift is 12% (inactive).

As for `Cc1ccc(S(=O)(=O)N2CCCC2CO)cc1` (stereo not given), the side scatter shift is 16% (inactive).

With `COc1ccccc1NC(=O)CSc1nnc(Cc2cccn2C)n1-c1ccc(F)cc1`, the side scatter shift is 14% (inactive).

In the case of `CCCC(=O)Nc1cccc(-c2cn3ccsc3n2)c1`, the side scatter shift was 3% (inactive).

As to `CC1CCc2c(sc3c2C2=NS(=O)(=O)CCN2C=N3)C1` (stereo not given), the side scatter shift is 12% (inactive).

Take `CCCCc1nccn1CCn1ccnc1CCCC`: the side scatter shift was 7% (inactive).

For the compound `CCOC(=O)N1CCC(C(N)=O)CC1`, the side scatter shift was 12% (inactive).

With `OCCNCCCCOc1ccccc1F`, the side scatter shift is 7% (inactive).

With `O=C(CSc1nc2ncccc2[nH]1)Nc1ccc2c(c1)OCCO2`, the side scatter shift is 3% (inactive).

For `CC1=NCCN1S(=O)(=O)c1ccc(Br)c(C)c1`, the side scatter shift was 16% (inactive).

On to `O=C(NCCN1CCOCC1)c1ccc2c(c1)ncn2C1CCCC1`, for which the side scatter shift was 8% (inactive).

Turning to `CCCOC(=O)c1[nH]c2c(c1C)C(=O)CC(c1cc(OC)c(OC)c(OC)c1)C2` (stereo not given), the side scatter shift was 11% (inactive).

Consider `CCOC(=O)c1cccc(NC(=O)CCc2c(C)nc3ncnn3c2C)c1`, for which the side scatter shift was 4% (inactive).

As for `Cc1ccc(C)c(NC(=O)CSc2nnc(Cc3cccn3C)n2-c2ccc(F)cc2)c1`, the side scatter shift is 12% (inactive).

For the compound `Cn1c(=O)c2c(nc(N3CCCCCC3)n2CC(=O)c2ccc(Br)cc2)n(C)c1=O`, the side scatter shift was 21% (inactive).

For the compound `CC1Cc2nc(SCC(=O)Nc3ccccc3F)n(C)c(=O)c2S1` (stereo not given), the side scatter shift is 7% (inactive).

Take `CN(Cc1ccccc1)C(=O)CCNC(=O)Cn1cnc2ccccc2c1=O`: the side scatter shift is 6% (inactive).

On to `Cc1ccc(N2C(=O)c3oc4ccccc4c(=O)c3C2c2cccnc2)nc1` (stereo not given), for which the side scatter shift was 3% (inactive).

On to `O=C(c1ccc(=O)[nH]c1)N(Cc1ccco1)C1(C(=O)NC2CCCCC2)CCCCC1`, for which the side scatter shift was 1% (inactive).

`COCCN1C(=O)c2oc3c(C)cc(C)cc3c(=O)c2C1c1cccc(O)c1` (stereo not given): the side scatter shift is 3% (inactive).

For the compound `O=C(CNS(=O)(=O)c1ccc(Br)s1)NCc1ccc2c(c1)OCO2`, the side scatter shift was 9% (inactive).

For `CC(=O)NC(C(=O)NCC(N)=O)C(C)C` (stereo not given) (Ac-[ξV]-Gly-NH2), the side scatter shift was 7% (inactive).

Consider `COc1ccc(C2C3=C(OC(C)=O)c4ccccc4C3=Nc3c2c(=O)n(C)c(=O)n3C)cc1` (stereo not given), for which the side scatter shift was 13% (inactive).

Turning to `COc1cc(OC)cc(-c2nc3nc(C)c(CCC(=O)NCc4ccco4)c(C)n3n2)c1`, the side scatter shift was 5% (inactive).

Take `N#CC1=C(N)C(C#N)(C#N)[C@H](c2ccsc2)[C@H]2COCC=C12`: the side scatter shift is 9% (inactive).

In the case of `COCCCNC(=O)c1ccc(CNS(=O)(=O)c2ccc(NC(C)=O)cc2)cc1`, the side scatter shift is 15% (inactive).

As to `CC1(C)C(=O)Nc2ccccc2N1C(=O)COC(=O)Cn1cnc2ccccc2c1=O`, the side scatter shift is 7% (inactive).

For the compound `OCc1nc(CO)n(Cc2ccccc2)n1`, the side scatter shift is 7% (inactive).

For the compound `COc1ccc(N2C(=O)C3CCCN3C2c2cccs2)cc1` (stereo not given), the side scatter shift is 9% (inactive).

In the case of `CC1(C)CC(O)C(CCC(O)c2ccccc2)C(C)(C)N1` (stereo not given), the side scatter shift is 5% (inactive).

Consider `O=C(c1ccco1)N1CCN(CC(=O)N(C2CCCCC2)C2CCS(=O)(=O)C2)CC1` (stereo not given), for which the side scatter shift was 9% (inactive).

In the case of `CCOC(=O)N1CCC(NC(=O)C(C)n2c3ccccc3c3cnn(C)c(=O)c32)CC1` (stereo not given), the side scatter shift is 6% (inactive).

For the compound `CCOc1ccccc1NC(=O)c1cc(S(=O)(=O)N2CCC3(CC2)OCCO3)ccc1F`, the side scatter shift is 7% (inactive).

On to `CCOC(=O)c1nc(-c2ccc3c(c2)OCO3)[nH]c1C`, for which the side scatter shift is 7% (inactive).

With `Cc1nc2ccc(NC(=O)N3CCC(c4ccccc4)C3)cc2nc1C` (stereo not given), the side scatter shift is 11% (inactive).

On to `CC(=O)c1c(N)n(C)c(=O)n(C)c1=O`, for which the side scatter shift was 0% (inactive).

For `CCOc1ccc(C(=O)N(Cc2ccc(N(C)C)cc2)C2CCS(=O)(=O)C2)cc1` (stereo not given), the side scatter shift is 12% (inactive).

For the compound `CC1(C)CC(=O)C=C(NCc2ccncc2)C1`, the side scatter shift is 6% (inactive).

For the compound `Cc1c(NC(=O)C(C)OC(=O)c2cc3c4ccccc4n(C)c3s2)c(=O)n(-c2ccccc2)n1C` (stereo not given), the side scatter shift is 7% (inactive).

Regarding `O=C1NC(c2ccncc2)Nc2sc3c(c21)CCCC3` (stereo not given), the side scatter shift is 3% (inactive).

For the compound `Cc1c2cn[nH]c(=O)c2c(C)n1Cc1ccc(F)cc1`, the side scatter shift was 2% (inactive).

For the compound `Cc1cccc(CSc2nnc(Cn3c(=O)sc4ccccc43)n2C)c1`, the side scatter shift is 9% (inactive).

Consider `Cc1ccc(-n2nc3cc(Cl)c(NC(=O)c4ccco4)cc3n2)cc1`, for which the side scatter shift is 36% (active).

Take `O=C(CCCn1c(SCC(=O)c2ccc(F)cc2)nc2ccccc2c1=O)NCc1ccco1`: the side scatter shift is 8% (inactive).

`CCOC(=O)N1CCC(Nc2c(NCCN3CCN(c4cccc(Cl)c4)CC3)c(=O)c2=O)CC1`: the side scatter shift was 16% (inactive).

Take `Cc1nc2ccccc2c2oc(C(=O)NCC3CCCO3)cc12` (stereo not given): the side scatter shift is 11% (inactive).

Take `CCOC(=O)c1ccc2[nH]c(C)c(CN3CCN(C)CC3)c(=O)c2c1`: the side scatter shift was 10% (inactive).

For the compound `CCn1c(=O)cc(SCC(=O)NCc2ccc3c(c2)OCO3)c2ccccc21`, the side scatter shift is 20% (inactive).

Turning to `CCCC(=O)N1c2ccccc2NC2=C(C(=O)CCC2)C1c1ccc(F)cc1` (stereo not given), the side scatter shift was 12% (inactive).

`O=C1N=C(N2CCOCC2)CS1`: the side scatter shift was 16% (inactive).

For the compound `Cc1ccc(N(C(=O)CC2NC(=O)NC2=O)C2(C(=O)NC3CCCC3)CCCCC2)cc1` (stereo not given), the side scatter shift was 0% (inactive).

In the case of `COc1ccc2c(CC(=O)Nc3nnc(C4CC4)s3)coc2c1`, the side scatter shift was 7% (inactive).

`O=c1cc(O)nc(SCc2ccccc2Cl)[nH]1`: the side scatter shift is 7% (inactive).

`O=C(CC(Cc1ccccc1)C(=O)O)NCCc1ccc2c(c1)OCO2` (stereo not given): the side scatter shift is 6% (inactive).

Take `Cc1ccsc1C(C(=O)NC1CCCCC1)N(C(=O)Cc1cccs1)C1CC1` (stereo not given): the side scatter shift was 9% (inactive).

Consider `C=CCn1c(=N)n(CC(O)COc2ccc(OC)cc2)c2ccccc21` (stereo not given), for which the side scatter shift was 8% (inactive).

With `CC1=C(C(=O)OC2CCCCC2)C(c2cccnc2)n2ncnc2N1` (stereo not given), the side scatter shift was 1% (inactive).

With `CC1CCCC(C)N1CCCNC(=O)c1cc2c(=O)n(C)c3ccccc3c2n1C` (stereo not given), the side scatter shift was 9% (inactive).

With `CCCCOC(=O)NCN1C(=O)C2C3C=CC(C3)C2C1=O` (stereo not given), the side scatter shift was 11% (inactive).

Regarding `O=C(Nn1cnc2ccccc2c1=O)c1ccc(F)cc1Cl`, the side scatter shift was 9% (inactive).

As to `COc1cccc(C(=O)Nc2c3c(nn2-c2cccc(C)c2C)CS(=O)(=O)C3)c1OC`, the side scatter shift is 8% (inactive).

For `CCCCCCn1c(CN2CCCC(C)C2)nc2c1c(=O)n(C)c(=O)n2C` (stereo not given), the side scatter shift was 7% (inactive).

`COc1ccc(OC)c(CNC(=O)CCc2nc(-c3cccs3)no2)c1`: the side scatter shift was 12% (inactive).

On to `CC1=C(C(=O)Nc2ccccc2)C(c2cccs2)C(C#N)=C(SCC#N)N1` (stereo not given), for which the side scatter shift is 4% (inactive).

For the compound `FC(F)Oc1ccccc1C1CC(c2ccc(Br)s2)Nc2ncnn21` (stereo not given), the side scatter shift is 11% (inactive).

As to `CC1C=CCC2C(=O)N(c3cccc(C(=O)N4CCCCCC4)c3)C(=O)C12` (stereo not given), the side scatter shift was 3% (inactive).

Consider `NC(=O)CSC1=Nc2ccccc2C2=NC(CCC(=O)NCc3ccc(F)cc3)C(=O)N12` (stereo not given), for which the side scatter shift is 0% (inactive).

On to `Clc1ccc(Cn2ncc3c(NCc4cccnc4)ncnc32)cc1`, for which the side scatter shift was 11% (inactive).

Regarding `Cc1nn(Cc2ccc(Cl)c(Cl)c2)c(C)c1NC(=O)c1cc(C2CC2)on1`, the side scatter shift is 13% (inactive).

Regarding `COc1ccc(OC)c(CN2C(=O)CCC2(C)C(=O)NC2CCCCCC2)c1` (stereo not given), the side scatter shift is 11% (inactive).

For the compound `S=C1SCN(CCN2CCOCC2)CN1Cc1ccccc1`, the side scatter shift was 18% (inactive).

With `CCC(C)Sc1nnc(-c2c[nH]c3ccccc23)n1CCOC` (stereo not given), the side scatter shift was 6% (inactive).

For `CC(=O)Nc1cc2ccc(OC(C)=O)cc2oc1=O`, the side scatter shift was 10% (inactive).

For the compound `COC(=O)c1[nH]c2ccccc2c1NS(=O)(=O)c1ccc(OC)cc1OC`, the side scatter shift is 10% (inactive).

With `C/C(N)=C(\C#N)C(=O)NCCc1ccccn1`, the side scatter shift is 16% (inactive).

`CCN(Cc1ccccc1)C(=O)CSc1nc(C)cc2c1C(=O)OC2`: the side scatter shift was 4% (inactive).

In the case of `COc1ccc(OC)c(NC(=O)CC(Cc2ccccc2OC)C(=O)O)c1` (stereo not given), the side scatter shift was 15% (inactive).

On to `Cc1ccccc1N1CC(c2nc3ccccc3[nH]2)CC1=O` (stereo not given), for which the side scatter shift was 6% (inactive).

`Cc1nc2nc(SCC(=O)NCc3ccco3)nn2c(C)c1Cc1ccccc1`: the side scatter shift is 4% (inactive).

For `COc1ccccc1C(=O)N1CCNC(=O)C1CC(=O)Nc1ccc(Cl)cc1` (stereo not given), the side scatter shift was 7% (inactive).

Regarding `Cc1ccc(-c2noc(-c3ccccc3C(=O)NCC3CCCO3)n2)cc1` (stereo not given), the side scatter shift was 5% (inactive).

Consider `O=C(CSc1nc2[nH]ncc2c(=O)n1-c1ccccc1)N1CCCc2ccccc21`, for which the side scatter shift is 5% (inactive).

`CCOC(=O)N1CCN(C(=O)c2ccc(S(=O)(=O)c3ccc(C)cc3)c(NC(C)=O)c2)CC1`: the side scatter shift was 8% (inactive).

In the case of `Cn1c(C(=O)NCCCN2CCN(c3cccc(Cl)c3)CC2)cc2c(=O)n(C)c3ccccc3c21`, the side scatter shift is 92% (active).

For the compound `CSCCC(NC(=O)C1CCC(C)CC1)C(=O)NCc1ccco1` (stereo not given), the side scatter shift was 3% (inactive).

On to `CCCSc1nc2c(c(=O)[nH]c(=O)n2C)n1CCc1ccccc1`, for which the side scatter shift is 9% (inactive).

For `Cn1c2ccccc2c2c(C(=O)N3CCN(c4ccc(F)cc4)CC3)cn(C3CCCC3)c(=O)c21`, the side scatter shift was 1% (inactive).

Take `Cc1cc(C)nc(SCc2nnc(SCC(=O)Nc3ncc(C)s3)n2Cc2ccco2)n1`: the side scatter shift is 16% (inactive).

`Cc1cc(C)nc(NC2=NCC(=O)N2c2ccc(Cl)cc2)n1`: the side scatter shift is 5% (inactive).

As to `Cc1cccc(N2C(=O)SC(N(CC(=O)O)c3cccc(C)c3)C2=O)c1` (stereo not given), the side scatter shift is 5% (inactive).

Turning to `CCn1c(SCC(=O)Nc2ccc3c(c2)OCCO3)nc2c(c1=O)SC(C)C2` (stereo not given), the side scatter shift is 8% (inactive).

Take `CCOC(=O)C1(c2ccccc2)NC(c2ccc(N(C)C)cc2)C2C(=O)N(C)C(=O)C21` (stereo not given): the side scatter shift was 11% (inactive).

For the compound `COc1ccc2c(c1)CCc1c(C(=O)Nc3c(C)n(C)n(-c4ccccc4)c3=O)noc1-2`, the side scatter shift was 1% (inactive).

With `CCOC(=O)CSc1nnc(CNC(=O)Cc2ccccc2)n1-c1ccccc1OC`, the side scatter shift was 15% (inactive).

For `Nc1c(C(=O)NCc2ccccc2)nnn1Cc1cccc(Cl)c1`, the side scatter shift was 24% (inactive).

On to `COc1ccc(CC(=O)Nc2ccc(-c3nnc(-c4ccc(C)cc4)o3)cc2)cc1`, for which the side scatter shift is 37% (active).

As for `Cc1cc(C)nc(-n2nc(C)cc2NC(=O)c2ccc(Br)o2)n1`, the side scatter shift was 9% (inactive).

As to `Cc1ccc(-c2nnc(SC(C)C#N)n2N)cc1` (stereo not given), the side scatter shift was 11% (inactive).

Turning to `O=C(NCCc1ccc(Cl)cc1)C1CC(=O)N(C2CCCCC2)C1` (stereo not given), the side scatter shift was 24% (inactive).

On to `CCOC(=O)C1CCN(C(=O)CSc2cc(=O)n(C)c3ccccc23)CC1`, for which the side scatter shift was 8% (inactive).

On to `COc1cccc2cc(C(C)N(CCCN3CCOCC3)C(=O)Nc3ccc(Cl)cc3)oc12` (stereo not given), for which the side scatter shift was 6% (inactive).

For the compound `Cc1ccc2nc3n(c(=O)c2c1)CCC3`, the side scatter shift was 8% (inactive).

For `O=S(=O)(Nc1ccccn1)c1ccc(Oc2ccccc2)cc1`, the side scatter shift is 13% (inactive).

Take `O=C1Nc2c(Br)cc(Br)cc2C1(O)N1CCOCC1` (stereo not given): the side scatter shift is 13% (inactive).

For the compound `COc1cccc(NC(=O)Nc2nnc(N3CCCCC3C)s2)c1` (stereo not given), the side scatter shift is 6% (inactive).

As for `CCOC(=O)N1CCC(NC(=O)c2cnn3ccccc23)CC1`, the side scatter shift is 2% (inactive).

Take `CCn1cc(C(=O)N2CCN(C3CCCCC3)CC2)c2cc(OC)c(OC)cc2c1=O`: the side scatter shift was 7% (inactive).

Take `Cc1ccc(NC(=O)c2nc[nH]c2C(=O)N2CCCCC2)c(C(=O)c2ccccc2)c1`: the side scatter shift was 14% (inactive).

`O=C(CN1C(=O)C2C3C=CC(C3)C2C1=O)NCC1COc2ccccc2O1` (stereo not given): the side scatter shift was 9% (inactive).

With `O=C(C1CC1)N1CCN=C1SCc1ccc(Cl)cc1`, the side scatter shift was 11% (inactive).
